Rows were chosen to be rich in hits. Some 7.4% of all compounds tested hit in one or more screens of this group.
FLuc inh: Firefly luciferase inhibition profiling of diverse chemical library using quantitative high-throughput screening | purified P. pyralis luciferase, luminescence, biochemical | AID 1347043, 2019 | 76,000 compounds, 2.5% hits | Luciferin 4-monooxygenase (Photinus pyralis), P08659 | Potency, µM (series often up to 115 µM), usual class: inhibitors; also: nearly all actives have a fitted effect of over 65% in size
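Inhibitors were tested against purified firefly luciferase in a biochemical, low-substrate format (both substrates at 10uM) and luminescence measured with a CCD imager.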
HEK293 tox: Cytotoxic Profiling in HEK 293 Cell Line of Diverse Libraries Using Quantitative High-Throughput Screening | HEK 293 viability, ATP luminescence (CellTiter-Glo), 48-72 h | Potency, µM (titrated, usually from 115 µM), usual class: inhibitors | 94,000 compounds, 6.6% hits | AID 1345083, 2018; also: nearly all actives have a fitted effect of over 60% in size
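Cells seeded first (HEK 293, 250 cells/well), then compound added by pintool. Incubation ran 48 or 72 hr at 37 degree Celsius. CellTiter-Glo was added and luminescence imaged after 10 min at room temperature.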
SNCA expr inhib: Primary qHTS assay for inhibitors of alpha-synuclein gene (SNCA) expression. Potency, µM (highest dose often 57.2 µM), hits mostly inhibitors. HEK-293 SNCA-luciferase knock-in, luminescence, 24 h. 140,000 compounds, 0.17% hits; also: nearly all actives have a fitted effect of over 45% in size
3T3 cytotox: Cytotoxic Profiling in NIH 3T3 Cell Line of Diverse Libraries Using Quantitative High-Throughput Screening; 94,000 compounds, 4.3% hits; NIH 3T3 viability, CellTiter-Glo ATP luminescence, 48-72 h; Potency, µM (series often up to 96.7 µM), hits mostly inhibitors; also: nearly all actives have a fitted effect of over 55% in size
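ATP-dependent luminescence (CellTiter-Glo) served as the viability signal for NIH 3T3 cells treated with compound for 48 or 72 hr at 37 °C.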
SNCA viab count: GF-AFC viability counterscreen for inhibitors of alpha-synuclein gene (SNCA) expression | Potency, µM (doses to about 57.1 µM), actives largely listed as cytotoxic | 150,000 compounds, 0.12% hits | HEK-293-SNCA-luc viability, GF-AFC fluorescence, 24 h; also: nearly all actives have a fitted effect of over 30% in size
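Cytotoxicity counterscreen: after 24 h compound treatment of genome-edited SNCA-luciferase HEK-293 cells, live-cell protease substrate GF-AFC read by fluorescence after 30 min; activity scaled between DMSO (0%) and medium-only (-100%), curves Hill-fitted.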
hNpr1 antagonist: Natriuretic polypeptide receptor (hNpr1) antagonism - Primary qHTS; Atrial natriuretic peptide receptor 1 (Homo sapiens), P16066; HEK293 hNpr1 GloSensor cGMP, ANP-stimulated luminescence; Potency, µM (doses to about 46.3 µM), actives largely listed as inhibitors; 76,000 compounds, 1.6% hits; calls by dose curve; also: nearly all actives have a fitted effect of over 60% in size
Target sequence (P16066 whole entry, looked up): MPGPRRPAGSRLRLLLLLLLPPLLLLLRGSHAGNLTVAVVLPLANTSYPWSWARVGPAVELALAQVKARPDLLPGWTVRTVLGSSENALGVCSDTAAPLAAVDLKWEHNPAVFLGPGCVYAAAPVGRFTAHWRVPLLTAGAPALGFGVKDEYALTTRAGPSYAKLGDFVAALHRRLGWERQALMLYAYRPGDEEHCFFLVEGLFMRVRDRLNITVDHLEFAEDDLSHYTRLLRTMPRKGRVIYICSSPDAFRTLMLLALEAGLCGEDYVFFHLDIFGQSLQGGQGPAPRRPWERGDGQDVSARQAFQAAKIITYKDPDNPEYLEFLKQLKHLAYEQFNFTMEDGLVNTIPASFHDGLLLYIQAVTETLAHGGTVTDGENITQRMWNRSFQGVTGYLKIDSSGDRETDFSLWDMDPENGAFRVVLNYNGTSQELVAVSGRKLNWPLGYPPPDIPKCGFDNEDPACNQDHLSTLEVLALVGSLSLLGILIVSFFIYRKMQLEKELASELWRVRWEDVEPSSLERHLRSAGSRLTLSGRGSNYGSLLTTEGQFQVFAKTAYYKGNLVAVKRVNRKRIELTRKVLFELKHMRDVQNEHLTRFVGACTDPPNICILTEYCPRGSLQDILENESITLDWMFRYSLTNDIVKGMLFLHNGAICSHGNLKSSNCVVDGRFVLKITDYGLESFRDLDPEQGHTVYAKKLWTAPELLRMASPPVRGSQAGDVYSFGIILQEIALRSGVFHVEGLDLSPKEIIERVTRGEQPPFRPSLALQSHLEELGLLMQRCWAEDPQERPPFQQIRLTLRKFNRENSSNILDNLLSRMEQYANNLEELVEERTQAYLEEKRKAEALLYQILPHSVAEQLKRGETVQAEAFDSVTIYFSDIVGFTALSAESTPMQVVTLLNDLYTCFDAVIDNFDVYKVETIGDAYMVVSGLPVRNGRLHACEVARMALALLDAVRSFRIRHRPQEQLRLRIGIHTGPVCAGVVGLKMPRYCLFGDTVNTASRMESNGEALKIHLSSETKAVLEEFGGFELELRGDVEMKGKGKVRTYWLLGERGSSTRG
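HEK293 cells stably expressing human Npr1 and cGMP GloSensor pGS-40F, loaded 2 h with 2% GloSensor reagent, given compound 30 min at room temperature. Luminescence read before and 20 min after 0.1 nM hNppA.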
NPR1 antag cnf: Natriuretic polypeptide receptor (hNpr1) antagonism - Confirmation | shares compounds with hNpr1 antagonist | 1,400 compounds, 76% hits | Potency, µM (series often up to 57.6 µM), most hits filed as inhibitors | HEK293 hNpr1 cGMP GloSensor luminescence, ANP-stimulated; calls by dose curve; also: nearly all actives have a fitted effect of over 70% in size
NPR2 antag: Natriuretic polypeptide receptor (hNpr2) antagonism - Subtype selectivity assay; shares compounds with hNpr1 antagonist; HEK293 hNpr2 GloSensor cGMP luminescence, CNP-stimulated; Potency, µM (highest dose often 57.6 µM), most hits filed as inhibitors; 1,400 compounds, 67% hits; calls by dose curve; also: nearly all actives have a fitted effect of over 70% in size
FLuc counter: Natriuretic polypeptide receptor (hNpr1) antagonism - Confirmation firefly luciferase (FLuc) inhibition counterscreen. shares compounds with hNpr1 antagonist. purified FLuc enzyme, luminescence, Km substrate. Potency, µM (highest dose often 57.6 µM), most hits filed as inhibitors. 1,400 compounds, 0.7% hits. AID 1347047, 2019
GloSensor ctrl: Natriuretic polypeptide receptor (hNpr1) antagonism - Counterscreen GloSensor control cell line; HEK293 GloSensor cGMP, SNP-stimulated, luminescence; 1,400 compounds, 69% hits; shares compounds with hNpr1 antagonist; Potency, µM (top dose mostly 57.6 µM), usual class: inhibitors; calls by dose curve; also: nearly all actives have a fitted effect of over 70% in size
Each line names hits and unclear results; the compound was inactive in the other large screens (follow-up assays come after a bar, where shown); ! = not active in a repeat; [ ] = remark or other dose. Unless noted, calls follow the shape of the dose curve; as a rule, active = well fitted curve in the direction sought with a large enough effect; inconclusive = small, poorly fitted or top-dose-only effect, or another doubt; inactive = no such curve, though single readings can be large; an effect the other way counts as inactive or inconclusive.

COc1ccccc1-c1cc(C(=O)NCc2ccc(F)cc2)c2cnn(C)c2n1	none (no result: FLuc inh, hNpr1 antagonist)
Cc1nc2ccccc2n1Cc1cc(C(=O)N2CCN(C)C(=O)[C@@H]2C)n[nH]1	none
O=C(NCCN1CCOCC1)c1ccc2nccn2c1	none (no result: FLuc inh, hNpr1 antagonist)
O=C(Nc1ccc(Oc2ccccc2)cc1)O[C@@H]1CO[C@H]2[C@@H]1OC[C@@H]2NC(=S)Nc1cccc2ccccc12	HEK293 tox inconclusive, SNCA expr inhib inconclusive, 3T3 cytotox inconclusive, hNpr1 antagonist 10µM | NPR1 antag cnf 5.44µM | NPR2 antag 6.85µM | FLuc counter inactive | GloSensor ctrl 6.11µM
COc1ncccc1CN1CCC2(CC1)OC(=O)N(Cc1ccc(O)cc1)C2(C)c1ccccc1 (stereo not given)	HEK293 tox inconclusive, 3T3 cytotox inconclusive | NPR1 antag cnf inactive | NPR2 antag inconclusive | FLuc counter inactive | GloSensor ctrl inactive
CC(C)(C)c1ccc(NC(=O)O[C@@H]2CO[C@H]3[C@@H]2OC[C@@H]3Nc2nccc(-c3cccc(F)c3)n2)cc1	HEK293 tox inconclusive, 3T3 cytotox inconclusive
COC(=O)[C@H](Cc1ccc(OC)cc1)NC(=O)[C@@H]1CN(C(=O)c2cccc(F)c2)CCN1C(=O)C1CCNCC1	none
Cn1ccc2c(C(=O)NCc3cccnc3)nc(Nc3ccccc3)cc21	HEK293 tox 63.1µM, SNCA expr inhib inconclusive, 3T3 cytotox inconclusive, hNpr1 antagonist inconclusive | NPR1 antag cnf 35.3µM | NPR2 antag 35.3µM | FLuc counter inactive | GloSensor ctrl 31.4µM
O=C(NC1CCN(c2cc(-c3ccc(F)cc3)[nH]n2)C1)c1ccc2cc[nH]c2c1 (stereo not given)	HEK293 tox inconclusive, 3T3 cytotox inconclusive
O=C(Nc1ccc(Oc2ccccc2)cc1)O[C@@H]1CO[C@H]2[C@@H]1OC[C@@H]2NS(=O)(=O)c1ccc2ccccc2c1	HEK293 tox inconclusive, 3T3 cytotox inconclusive, hNpr1 antagonist inconclusive | NPR1 antag cnf 17.2µM | NPR2 antag 15.3µM | FLuc counter inactive | GloSensor ctrl 10.9µM
O=C(Cc1ccc(F)cc1)N1CCN(C(=O)c2nnn3c2COC(c2ccc(Cl)cc2)C3)CC1 (stereo not given)	HEK293 tox inconclusive, hNpr1 antagonist 13µM | NPR1 antag cnf 24µM | NPR2 antag inconclusive | FLuc counter inactive | GloSensor ctrl 22µM
COc1ccc(C2Cn3nnc(-c4nc(C5CC5)no4)c3CO2)cc1 (stereo not given)	hNpr1 antagonist inconclusive | NPR1 antag cnf inconclusive | NPR2 antag inactive | FLuc counter inactive | GloSensor ctrl inactive
COc1ccc(CNC(=O)c2nc(SC(C)C)ncc2Cl)cc1	none (no result: FLuc inh, HEK293 tox, 3T3 cytotox, hNpr1 antagonist)
CNC(=O)N1CCC(C2CCN(C(=O)c3cc(OC)cc(OC)c3)C2)CC1 (stereo not given)	none
CC(C)CCC(=O)N1C[C@@H](CO)[C@H](c2ccccn2)C1	SNCA expr inhib inconclusive
